Experimental data taken from PubChem BioAssay AID1508600 (Functional Genomics Laboratory (NCATS/FGL), 2020).
Hit rate of the full screen: of about 53,000 sequences, about 3,700 (7%) were called active. Shown is part of a subset that was picked to be rich in actives. Values without a mark were called inactive.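 The calls were made as follows: active = gene knockdowns whose robust z-score for IL-1 alpha signal is at least 2 or at most -2, so actives lie on both sides; inactive = the rest.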

Assay: Components of the Cytosolic LPS Sensing Pathway: Gene Identification via Genome-wide siRNA Screen;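 also: robust z of the log signal after scaling to non-targeting control siRNA wells of the plate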
Conditions: RAW264.7 macrophages, IL-1a HTRF, actives lie on both sides, screened at 100 nM (by protocol), cells primed 5 h with Pam3CSK4 first
In short: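 Using IL-1a HTRF as read-out, the screen measured release from RAW264.7 cells after 48h siRNA knockdown (100 nM), 5 h Pam3CSK4 priming and 24 h cytosolic LipidA. Values were expressed relative to negative-control wells as robust z-scores.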

Row | Sequence | z-score
1 | GCUUCCUCUUAUCAUAUAATT against Rgs13 | -0.119
2 | GGCCAUUUGGAAACUAUUATT against Anapc11 | -0.109
3 | GUCUUCUCUGCCUGUCUGATT against Lce3c | -0.0986
4 | GGUUCUCUGCCAGUUCUGUTT against Mid1 | 3.32 (active)
5 | GCCUUAAGUGUUCAUGUAATT against Vhl | -0.872
6 | GGAGUUUGUAACCCUCCUGTT against Cabp7 | 1.07
7 | CCUUACACUAAGAAAAAGGTT against Rad50 | -0.0689
8 | GGCUUUCCUUACCAUAUAUTT against Trim7 | -0.675
9 | CCUGGAGGAGUAUUUACACTT against H2-Ob | -1.17
10 | GGAGUGGACUCACGUCUAATT against Med23 | 0.717
11 | GCCAUCCUUCCAUUUAAGATT against Wdyhv1 | -0.478
12 | GGUCUAAGUCUGAAUGGCCTT against Agrp | 0.539
13 | GCCCAAGCAGUUCAUUCAUTT against Epc2 | 0.665
14 | CGGAACCAUAGGGAAUCAGTT against Cmc2 | 2.04 (active)
15 | GCAACAAAAGGCCUAAUCATT against 4930550C14Rik | -1.74
16 | GCUUUACCUCCUAUUAAUATT against Rgs9bp | -0.91
17 | GGAACACUCCAGUUUGAAUTT against Thsd1 | 1.09
18 | GGAGCAACAGCCAAAUACCTT against Hmgb4 | 2.39 (active)
19 | GGAGGACUCAGCACUCUUUTT against E130311K13Rik | -0.769
20 | GGAGAAGCUCAUCUCUCUGTT against Rfx2 | -1.35
21 | GGGACAUUUCCAUCCUUUUTT against Prdx6b | -1.28
22 | GCUAAGUACGUUCAUGGCATT against Gba | 0.571
23 | GGGCAGAAAAUCAUUUGUUTT against Anxa11 | 0.0839

Row | Sequence | z-score
24 | GCUUUUGCCCGAUGGAUUUTT against Plpp3 | 0.136
25 | GGUCUUUGAGUCUACACAGTT against Pde4dip | -2.52 (active)
26 | GGGAUGAAGUCCUGGAUAATT against Atp6v1g1 | -0.953
27 | GGCUGAAGACACUGAACACTT against Olfr643 | -2.51 (active)
28 | GGUGGUGAAGCUAAAGCAGTT against Prkaca | -1.58
29 | GGAGGUGGUGCUUAAAGGUTT against Rnf122 | 0.41
30 | GGUGGAAGAGGUCAAAUAATT against Denr | 1.05
31 | GGGUCCAAAAGAAAAGUGUTT against Zc2hc1c | 0.784
32 | GGAUUCAAUUUUUUGCCAUTT against Pbdc1 | -1.74
33 | GGUGAUGAAAUUUAUUGAGTT against Gpn1 | -0.127
34 | GGCAGAAAGAAAUUGAGAATT against Trim42 | -0.655
35 | GGAAGGAAGGAAUAAAACUTT against Fitm2 | -0.981
36 | GGGUGAUCUGUAGUAUUUUTT against Olfr574 | -0.879
37 | CCUGUGAGGCCAUUGAUUCTT against Acsbg1 | -1.33
38 | GGAACUGGGUUCAUCCACATT against Snrpb2 | -2.02 (active)
39 | GGGCUCACUCUGUCUCUACTT against Rpp25l | -0.378
40 | GGUCCAUACAAGUGUUUGATT against Camk2b | -0.15
41 | GGGCCACAUGUGUUCACUATT against Shisa5 | -2.35 (active)
42 | GGUGUUUGGGUACCAGUCUTT against Cyp8b1 | -1.03
43 | UGUCAACUGACUGUAGUAATT against Zmynd12 | 1.66
44 | GGCCAUCAUAUCACCAUUUTT against Rcsd1 | 1.6
45 | GGAACGCAAGAACAGAAUGTT against Rps24 | 0.585
46 | CGUGUCAUACAGGUGUGGUTT against Lhx8 | 2.11 (active)

Row | Sequence | z-score
47 | GGUCAUCGAUAAGAAAAGATT against Hunk | -1.09
48 | GGGAAAUUGUGUAGCAGCUTT against Slc25a29 | -2.76 (active)
49 | GGUACCUGAGGUAGAAAAGTT against Pnma3 | -2.5 (active)
50 | GGCUGGAACCCUAAUUUCUTT against Tpo | 1.32
51 | CCCAUUUGAAAUUAGGGUATT against Mief1 | 0.607
52 | GGGAAGAAGAAAAAGAUGATT against Peak1 | -0.506
53 | GGAUAAUGAGCUGAACAUATT against Nek7 | -0.0844
54 | CCUGAAAAGCUAUUGGGUATT against Baat | -0.196
55 | GGCCAUCUUUGACAGUGCUTT against Dnah1 | 1.11
56 | GAAAAGAGGAUUCCUUGCATT against Olfr1128 | 0.726
57 | CGAACAUUCCUUCCAUAACTT against Kcnd3 | 0.609
58 | GGUUGUUAAGCUGAAGCAATT against Prkacb | -0.219
59 | GGCUCAUCAGAUGUAAACATT against Efcab6 | -2.13 (active)
60 | GGUAACUGGUGUCAUUUAATT against Zfp474 | 0.619
61 | GCUGAACCAAACCCAAAUGTT against Snph | 0.00664
62 | GGCGAUAUUCUUAAUUAUCTT against Mfsd6 | 0.735
63 | GCAAAAAAUCACUUCGAGUTT against Mgat4a | -0.377
64 | GGUUUAUACUCAUAACCUGTT against Kifbp | 2.03 (active)
65 | GGUUCUUGCUGAGAGCAUGTT against Rft1 | 0.943
66 | GCCAGUACGAAGUGAUCUGTT against Ackr4 | 2.8 (active)
67 | GGAUGUCUCAAAGUAAGAATT against Cd55b | -0.124
68 | GGUGAUGCGCCUGAAGGAUTT against Ntng2 | -0.668
69 | CGAAAUGAAAACUUCCUGGTT against Mab21l1 | 0.989
